“And” between values parts separate entries of the source, which are not always exact repeats. Equal values may be shown once. Results filed as inconclusive are left out. A structure can be active in one record and inactive in another. The source made the active and inactive calls. Unless noted, the call rests on the fitted dose curve; in most records, active means well fitted curve in the direction sought with a large enough effect in the repeat runs; inconclusive means weak or mixed curves; inactive means no such curve, though single readings can be large; an effect the other way counts as inactive or inconclusive.
How the values were obtained:
[1] = qHTS assay to identify small molecule antagonists of the glucocorticoid receptor (GR) signaling pathway - cell viability counter screen (AID 720693); further: nearly all actives have a fitted effect of over 55% in size; further: potency means the concentration at half of the fitted maximal effect
[2] = qHTS assay for identifying genotoxic compounds that show differential cytotoxicity against isogenic chicken DT40 cell lines with known DNA damage response pathways - wild type cell line (AID 743012); further: nearly all actives have a fitted effect of over 60% in size; further: potency means the concentration at half of the fitted maximal effect
How it was run: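 Quantitative HTS on parental DT40 cells: 40 h compound treatment at 37 C/5% CO2, with viability then determined by CellTiter-Glo luminescence. Values serve as the DNA repair-proficient reference for differential cytotoxicity.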

[3] = qHTS assay for identifying genotoxic compounds that show differential cytotoxicity against isogenic chicken DT40 cell lines with known DNA damage response pathways - Rev3 mutant cell line (AID 743014); further: nearly all actives have a fitted effect of over 55% in size; further: potency means the concentration at half of the fitted maximal effect
[4] = qHTS assay for identifying genotoxic compounds that show differential cytotoxicity against isogenic chicken DT40 cell lines with known DNA damage response pathways - Rad54/Ku70 mutant cell line (AID 743015); further: nearly all actives have a fitted effect of over 60% in size; further: potency means the concentration at half of the fitted maximal effect
[5] = qHTS assay to identify small molecule antagonists of the androgen receptor (AR) signaling pathway - cell viability counter screen (AID 743033; further: nearly all actives have a fitted effect of over 45% in size; further: potency means the concentration at half of the fitted maximal effect)
[6] = qHTS assay to identify small molecule antagonists of the androgen receptor (AR) signaling pathway using the MDA cell line - cell viability counter screen (AID 743041; further: nearly all actives have a fitted effect of over 45% in size; further: potency means the concentration at half of the fitted maximal effect)
How it was run: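 R1881-driven MDA-kb2 AR-luc cells, 3,000/well, were dosed with library compounds for 16 h; cell health came from CellTiter-Fluor fluorescence in the reporter wells.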

[7] = qHTS assay to identify small molecule antagonists of the thyroid receptor (TR) signaling pathway - cell viability counter screen (AID 743064); further: nearly all actives have a fitted effect of over 50% in size; further: potency means the concentration at half of the fitted maximal effect
How it was run: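 CellTiter-Fluor readout, 30 min at 37 °C/5% CO2, following 23.5 h incubation of GH3.TRE-Luc cells with test compound and 1 nM T3 (final).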

[8] = qHTS assay to identify small molecule antagonists of the thyroid receptor (TR) signaling pathway (AID 743065); further: nearly all actives have a fitted effect of over 55% in size; further: potency means the concentration at half of the fitted maximal effect
How it was run: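 Antagonism measured as loss of luciferase signal in GH3 cells stably carrying a TRE-luciferase reporter, co-treated with compound and T3 (1 nM final) for 23.5 h at 37 C. Viability was read in the same well by CellTiter-Fluor.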

[9] = system: thyroid hormone receptor (rat, GH3 cells); test: qHTS assay to identify small molecule agonists of the thyroid receptor (TR) signaling pathway (AID 743066; calls by dose curve; further: on the % scale 0 is the no-effect control and ±100 the full control effect)
[10] = biological target: Estrogen receptor (Homo sapiens) (UniProt P03372); test: qHTS assay to identify small molecule antagonists of the estrogen receptor alpha (ER-alpha) signaling pathway (AID 743069; active means well fitted curve in the direction sought with a large enough effect in the signal ratio in the repeat runs, not every such curve was filed as active; the % refers to the signal ratio; further: on the % scale 0 is the no-effect control and ±100 the full control effect)
Estrogen receptor (Homo sapiens), sequence (P03372 whole entry, looked up): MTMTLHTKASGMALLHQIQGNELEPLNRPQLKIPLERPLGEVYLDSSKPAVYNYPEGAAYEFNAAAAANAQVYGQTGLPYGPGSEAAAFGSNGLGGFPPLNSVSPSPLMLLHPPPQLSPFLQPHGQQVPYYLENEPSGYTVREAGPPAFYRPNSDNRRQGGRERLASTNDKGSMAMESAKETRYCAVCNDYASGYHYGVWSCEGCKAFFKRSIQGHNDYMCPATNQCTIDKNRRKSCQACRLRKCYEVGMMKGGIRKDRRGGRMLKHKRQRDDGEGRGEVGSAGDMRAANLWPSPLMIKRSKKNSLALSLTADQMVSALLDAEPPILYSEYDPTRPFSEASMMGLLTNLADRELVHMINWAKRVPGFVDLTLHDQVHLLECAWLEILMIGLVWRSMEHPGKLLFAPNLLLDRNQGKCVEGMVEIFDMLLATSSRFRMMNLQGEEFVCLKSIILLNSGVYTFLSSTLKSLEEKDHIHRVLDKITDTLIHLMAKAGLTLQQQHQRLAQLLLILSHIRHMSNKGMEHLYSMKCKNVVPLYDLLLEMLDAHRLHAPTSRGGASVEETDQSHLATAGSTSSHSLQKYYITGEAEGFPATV
How it was run: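 Compound effects are measured against 17beta-estradiol stimulation in HEK293 cells with a UAS-controlled beta-lactamase reporter for ER-alpha. Exposure lasts 18 hr at 37C; LiveBLAzer B/G FRET substrate follows for 2 hr at room temperature.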

[11] = qHTS assay to identify small molecule antagonists of the estrogen receptor alpha (ER-alpha) signaling pathway - cell viability counter screen (AID 743074; calls by dose curve;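 further: HEK293 cells carrying ER-alpha-UAS-bla reporter stimulated with 17beta-estradiol; nearly all actives have a fitted effect of over 45% in size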; further: potency means the concentration at half of the fitted maximal effect)
[12] = biological target: Estrogen receptor (Homo sapiens) (UniProt P03372); test: qHTS assay to identify small molecule agonists of the estrogen receptor alpha (ER-alpha) signaling pathway (AID 743075; calls by dose curve; further: on the % scale 0 is the no-effect control and ±100 the full control effect); conditions: HEK293 ER-alpha-UAS-bla, beta-lactamase FRET ratio, 18 h; activation: at 70.1 µM (top of the series)
[13] = biological target: Estrogen receptor (Homo sapiens) (UniProt P03372); test: qHTS assay to identify small molecule agonists of the estrogen receptor alpha (ER-alpha) signaling pathway using the BG1 cell line (AID 743079); conditions: BG1Luc4E2 cells, ERE-luciferase agonist, 22 h; further: on the % scale 0 is the no-effect control and ±100 the full control effect; nearly all actives have a fitted effect of over 20% in size
[14] = qHTS assay to identify small molecule antagonists of the estrogen receptor alpha (ER-alpha) signaling pathway using the BG1 cell line (AID 743080; calls by dose curve; further: nearly all actives have a fitted effect of over 25% in size; further: potency means the concentration at half of the fitted maximal effect)
How it was run: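 Antagonist mode: compounds in DMSO were pinned onto BG1-Luc-4E2 cells alongside 17beta-estradiol agonist, incubated 21.5 h, and ERE-driven luciferase measured with ONE-Glo. Cytotoxicity was multiplexed using CellTiter-Fluor fluorescence.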

[15] = qHTS assay to identify small molecule antagonists of the estrogen receptor alpha (ER-alpha) signaling pathway using the BG1 cell line - cell viability counter screen (AID 743081);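 further: compound given together with 17beta-estradiol as the ER stimulus; nearly all actives have a fitted effect of over 45% in size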; further: potency means the concentration at half of the fitted maximal effect
Aromatase (Homo sapiens) = Aromatase (Homo sapiens) (UniProt P11511); test: qHTS assay to identify aromatase inhibitors (AID 743083); further: nearly all actives have a fitted effect of over 55% in size; further: potency means the concentration at half of the fitted maximal effect
Aromatase (Homo sapiens), sequence (P11511 whole entry, looked up): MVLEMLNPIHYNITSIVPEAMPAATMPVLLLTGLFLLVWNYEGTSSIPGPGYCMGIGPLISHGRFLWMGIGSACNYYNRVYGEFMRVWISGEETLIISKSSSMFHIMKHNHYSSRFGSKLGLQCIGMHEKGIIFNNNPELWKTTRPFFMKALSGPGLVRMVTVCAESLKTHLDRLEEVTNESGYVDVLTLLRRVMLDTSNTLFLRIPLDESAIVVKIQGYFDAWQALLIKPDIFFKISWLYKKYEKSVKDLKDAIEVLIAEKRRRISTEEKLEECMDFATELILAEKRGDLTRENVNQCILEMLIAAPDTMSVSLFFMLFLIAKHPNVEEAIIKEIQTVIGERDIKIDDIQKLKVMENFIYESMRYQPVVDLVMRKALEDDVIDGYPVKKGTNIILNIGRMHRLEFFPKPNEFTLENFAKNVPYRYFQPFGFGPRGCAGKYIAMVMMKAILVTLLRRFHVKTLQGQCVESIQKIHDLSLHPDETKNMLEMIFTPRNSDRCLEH

[16] = biological target: Androgen receptor (Homo sapiens) (UniProt P10275); test: qHTS assay to identify small molecule antagonists of the androgen receptor (AR) signaling pathway (AID 743035; active means well fitted inhibition curve with a large enough effect in the signal ratio in the repeat runs, not every such curve was filed as active; the % refers to the signal ratio; further: potency means the concentration at half of the fitted maximal effect)
Androgen receptor (Homo sapiens), sequence (P10275 whole entry, looked up): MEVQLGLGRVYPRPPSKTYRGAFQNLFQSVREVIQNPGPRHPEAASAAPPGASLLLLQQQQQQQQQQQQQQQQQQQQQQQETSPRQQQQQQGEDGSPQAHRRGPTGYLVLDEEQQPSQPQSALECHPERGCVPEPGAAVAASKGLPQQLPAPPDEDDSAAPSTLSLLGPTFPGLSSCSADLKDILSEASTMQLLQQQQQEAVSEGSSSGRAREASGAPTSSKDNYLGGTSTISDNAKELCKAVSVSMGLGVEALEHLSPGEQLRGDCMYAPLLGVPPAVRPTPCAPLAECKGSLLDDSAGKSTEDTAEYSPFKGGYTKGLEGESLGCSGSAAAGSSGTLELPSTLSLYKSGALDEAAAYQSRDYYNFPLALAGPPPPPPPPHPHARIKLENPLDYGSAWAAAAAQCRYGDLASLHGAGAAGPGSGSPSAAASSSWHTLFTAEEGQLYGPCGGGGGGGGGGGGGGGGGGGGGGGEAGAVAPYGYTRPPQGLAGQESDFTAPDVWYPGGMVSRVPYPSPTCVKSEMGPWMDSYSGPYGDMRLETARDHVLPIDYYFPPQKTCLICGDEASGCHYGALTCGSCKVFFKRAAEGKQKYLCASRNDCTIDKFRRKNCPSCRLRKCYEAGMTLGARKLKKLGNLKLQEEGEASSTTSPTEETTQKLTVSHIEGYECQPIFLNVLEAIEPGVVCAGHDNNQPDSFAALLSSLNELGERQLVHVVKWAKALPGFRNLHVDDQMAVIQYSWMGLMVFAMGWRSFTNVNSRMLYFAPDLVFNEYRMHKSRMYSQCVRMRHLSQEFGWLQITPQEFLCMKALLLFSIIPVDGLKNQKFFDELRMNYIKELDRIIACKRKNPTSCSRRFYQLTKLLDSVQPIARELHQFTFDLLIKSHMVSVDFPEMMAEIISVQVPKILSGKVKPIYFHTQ
How it was run: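 Cell line: GeneBLAzer AR-UAS-bla GripTite (HEK293). Stimulus: R1881 added after compound. Exposure: 16 h, 37C, 5% CO2. Readout: LiveBLAzer B/G FRET fluorescence after 2 h at room temperature.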

[17] = biological target: Androgen receptor (Homo sapiens) (UniProt P10275); test: qHTS assay to identify small molecule agonists of the androgen receptor (AR) signaling pathway (AID 743036; active means well fitted activation curve with a large enough effect in the signal ratio in the repeat runs, with a control signal flat, not every such curve was filed as active; the % refers to the signal ratio; further: on the % scale 0 is the no-effect control and ±100 the full control effect)
How it was run: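 Following a 4 h settling period, AR-UAS-bla HEK293 cells were dosed with compounds for 16 h at 37C. A 2 h room-temperature incubation with LiveBLAzer B/G FRET substrate preceded the fluorescence measurement.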

[18] = biological target: Androgen receptor (Homo sapiens) (UniProt P10275); test: qHTS assay to identify small molecule antagonists of the androgen receptor (AR) signaling pathway using the MDA cell line (AID 743042)
How it was run: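 Antagonist mode: compounds plus R1881 agonist added to MDA-kb2 AR-luc cells, incubated 16 h at 37C. Luciferase reporter luminescence quantified, with multiplexed CellTiter-Fluor readout for cell viability.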

CCC(N)(CO)CO
inactive: Potency [1] | Potency [2] | Potency [3] | Potency [4] | Potency [5] | Potency [6] | Potency [7] | Potency [8] | Potency [9] | Potency [10] | Potency [11] | Potency [12] | activation ([13]; at 95 µM (top of the series)) -5.95% | Potency [14] | Potency [15] | Potency (Aromatase (Homo sapiens))

C[C@H](CCC(=O)O)[C@H]1CC[C@H]2[C@@H]3CC[C@@H]4C[C@H](O)CC[C@]4(C)[C@H]3CC[C@]12C
active: Potency [7] 27.2 µM and 54.5 µM | Potency [8] 17.2 µM and 30.6 µM | Potency [11] 54.9 µM
inactive: Potency [1] | Potency [2] | Potency [3] | Potency [4] | Potency [5] | Potency [6] | Potency [9] | Potency [12] | activation ([13]; at 70.3 µM (top of the series)) -1.63% and -14.3% | Potency [14] | Potency [15] | Potency (Aromatase (Homo sapiens))

CC(=O)N1CCN(c2ccc(OC[C@H]3CO[C@](Cn4ccnc4)(c4ccc(Cl)cc4Cl)O3)cc2)CC1
inactive and 43.6 µM (active): Potency [11]
inactive and 21.7 µM (active): Potency [7]
active: Potency [2] 10.6 µM and 3.86 µM | Potency [3] 23.7 µM and 4.33 µM | Potency [4] 21.1 µM and 6.11 µM | Potency [8] 26.6 µM and 15.4 µM | Potency [14] 13.3 µM
inactive: Potency [1] | Potency [9] | Potency [10] | Potency [12] | Potency [15] | Potency (Aromatase (Homo sapiens))
inactive and 19.5 µM (active): Potency [5]

Cn1cc(C(=O)[C@@H]2CCc3nc[nH]c3C2)c2ccccc21
inactive: Potency [1] | Potency [2] | Potency [3] | Potency [4] | Potency [5] | Potency [7] | Potency [8] | Potency [9] | Potency [10] | Potency [11] | Potency [12] | activation ([13]; at 70.3 µM (top of the series)) 5.8% | Potency [14] | Potency [15] | Potency (Aromatase (Homo sapiens))

Nc1c(Cl)cc(Cl)cc1Cl
inactive: Potency [1] | Potency [2] | Potency [3] | Potency [4] | Potency [5] | Potency [6] | Potency [8] | Potency [9] | Potency [11] | Potency [15] | Potency (Aromatase (Homo sapiens))

CSc1ccc(C(=O)c2[nH]c(=O)[nH]c2C)cc1
inactive: Potency [1] | Potency [2] | Potency [3] | Potency [4] | Potency [5] | Potency [6] | Potency [10] | Potency [11] | Potency [12] | Potency [14] | Potency [15] | Potency (Aromatase (Homo sapiens))

O=C1Cc2cc(CCN3CCN(c4nsc5ccccc45)CC3)c(Cl)cc2N1
active: Potency [2] 21.1 µM and 10.6 µM | Potency [3] 33.5 µM and 26.6 µM | Potency [4] 18.8 µM and 9.44 µM
inactive: Potency [1] | Potency [5] | Potency [6] | Potency [11] | Potency [12] | activation ([13]; at 70.3 µM (top of the series)) 1.77% and -23.7% | Potency [14] | Potency [15] | Potency (Aromatase (Homo sapiens))
inactive and 16.8 µM (active): Potency [7]

Cc1ccc(O)c2ncccc12
active: Potency [2] 2.11 µM | Potency [3] 2.98 µM | Potency [4] 4.73 µM | Potency [16] 26.8 µM | Potency [6] 18.8 µM | Potency [18] 13.3 µM | Potency [7] 6.68 µM | Potency [8] 6.68 µM | Potency (Aromatase (Homo sapiens)) 13.3 µM
inactive: Potency [1] | Potency [17] | Potency [11] | Potency [12] | Potency [14]

CC(C)(C)CC(C)(C)c1ccc(OCCOCC[N+](C)(C)Cc2ccccc2)cc1
inactive and 61.1 µM (active): Potency [15]
inactive: Potency [12]
active: Potency [1] 19.5 µM | Potency [2] 668 nM and 1.53 µM | Potency [3] 841 nM and 968 nM | Potency [4] 1.06 µM and 1.93 µM | Potency [5] 21.3 µM and 7.75 µM | Potency [6] 24.8 µM and 38.5 µM | Potency [7] 16.8 µM and 13.7 µM | Potency [8] 16.8 µM and 13.7 µM | Potency [11] 19 µM and 19.5 µM | Potency (Aromatase (Homo sapiens)) 23.7 µM and 12.2 µM

O=C(OCC(COC(=O)c1ccccc1)(COC(=O)c1ccccc1)COC(=O)c1ccccc1)c1ccccc1
inactive: Potency [1] | Potency [2] | Potency [3] | Potency [4] | Potency [5] | Potency [6] | Potency [8] | Potency [9] | Potency [11] | Potency [15] | Potency (Aromatase (Homo sapiens))

Oc1cccc2cc3cccc(O)c3c(O)c12
inactive: Potency [1] | Potency [2] | Potency [3] | Potency [4] | Potency [5] | Potency [7] | Potency [8] | Potency [9] | Potency [11] | Potency (Aromatase (Homo sapiens))

O=C(NO)C1(NS(=O)(=O)c2ccc(Oc3ccc(F)cc3)cc2)CCOCC1
active: Potency [2] 54.5 µM | Potency [3] 30.6 µM | Potency [4] 30.6 µM
inactive: Potency [1] | Potency [5] | Potency [7] | Potency [8] | Potency [9] | Potency [10] | Potency [11] | Potency [12] | Potency [15] | Potency (Aromatase (Homo sapiens))

O=C(OC[C@H]1O[C@@H](OC(=O)c2cc(O)c(O)c(OC(=O)c3cc(O)c(O)c(O)c3)c2)[C@H](OC(=O)c2cc(O)c(O)c(OC(=O)c3cc(O)c(O)c(O)c3)c2)[C@@H](OC(=O)c2cc(O)c(O)c(OC(=O)c3cc(O)c(O)c(O)c3)c2)[C@@H]1OC(=O)c1cc(O)c(O)c(OC(=O)c2cc(O)c(O)c(O)c2)c1)c1cc(O)c(O)c(OC(=O)c2cc(O)c(O)c(O)c2)c1
active: Potency [1] 16.9 µM | Potency [2] 5.96 µM | Potency [3] 10.6 µM and 16.5 µM | Potency [4] 11.9 µM | Potency [5] 19 µM | Potency [7] 3.35 µM and 16.5 µM | Potency [8] 3.76 µM and 16.5 µM | Potency [11] 6.74 µM | Potency [15] 21.1 µM
inactive: Potency [9]

From PubChem BioAssay (Tox21)
